Results with a measured potency or affinity are listed apart. Calls of active or inactive are those of the source. The rule behind the calls is not given here.
test system: Drosophila melanogaster bursicon receptor LGR2 (rickets); assay: LGR2 antagonists, dose response, cell-based, HEK293, CRE-luciferase reporter, cherry pick, set 2 (AID 743343); details: bursicon-induced cAMP antagonist; series mostly up to 35 µM

outcome, inactive:
COc1ccc(CCNC(=O)C2CCN(S(=O)(=O)c3ccc(Cl)cc3)CC2)cc1OC
COc1ccc(N(CC(=O)NCc2cccs2)S(=O)(=O)c2ccc(C(C)=O)cc2)cc1
CCc1nnc2cccc(Cl)n12
CO[C@H]1CN(C)C(=O)c2ccc(NC(=O)c3ccc(-c4ccccc4)cc3)cc2OC[C@@H](C)NC[C@@H]1C
CCOC(=O)Nc1ccc(N2CCOCC2)c(S(=O)(=O)Nc2ccc(Cl)cc2)c1
O=C(c1ccc(F)cc1)N1CC(=O)N2[C@@H](CO)[C@@H](c3ccc(C#CC4CCCC4)cc3)[C@@H]2C1
N#C[C@H]1[C@@H](c2ccc(C3=CCCCC3)cc2)[C@H](CO)N1C(=O)c1ccccn1
O=C(C[C@H]1C=C[C@@H](NC(=O)C2CCC2)[C@H](CO)O1)NCCCN1CCOCC1
C[C@H]1CN([C@@H](C)CO)C(=O)c2cc(C#CCc3ccccc3)cnc2O[C@H]1CN(C)Cc1ccccc1
C[C@H](CO)N1C[C@H](C)[C@H](CN(C)Cc2ccccc2)Oc2c(NS(=O)(=O)c3cn(C)cn3)cccc2C1=O
C[C@@H]1CN([C@@H](C)CO)C(=O)c2cccc(NC(=O)Nc3ccc(C(F)(F)F)cc3)c2O[C@H]1CN(C)C(=O)Nc1cccc2ccccc12
O=C(c1ccc2c(c1)OCCO2)C1CCN(S(=O)(=O)c2ccc(F)cc2)CC1
CCOC(=O)C1=CCN(S(=O)(=O)c2ccccc2C)C1c1cccc(C)c1 (centres undefined)
CCC(=O)N(C)C[C@H]1Oc2cc(C#CCC(C)C)ccc2S(=O)(=O)N([C@H](C)CO)C[C@@H]1C

— PubChem BioAssay AID743343 (Broad Institute, 2014)
